From PubChem BioAssay AID1159580 (chemical genetic matrix, 2015)
Values joined by “and” are separate entries in the source; they are usually repeats but may differ in a detail not shown here. Identical values can stand only once. Among all 5,500 compounds or so, about 2,000 (36%) were called active. Another 18% or so got no clear call; they are omitted. Cut-off read from the data, not from the text of the source: active = normalized growth mostly below about 0.91 (no sharp cut-off); inconclusive = no clear call, values can overlap the other calls; inactive = mostly above about 0.92. The list shows a part of the results.

Assay: chemical genetic growth profiling, strain panel (AID 1159580);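 note: tested at 20 µM; growth read once vehicle control cultures reached saturation at 30 °C; 1 = growth at the plate median or of vehicle wells; lower values mean less growth of the strain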
Conditions: growth OD

Measured: normalized growth

C[C@@H]1OC(O[C@H]2[C@H](O)[C@@H](O)[C@H](OC[C@H]3O[C@@H](OC(=O)[C@]45CCC(C)(C)CC4C4=CCC6[C@@]7(C)CC[C@H](OC8OC[C@H](O)[C@H](O)[C@H]8OC8O[C@@H](C)[C@H](O)[C@@H](O)[C@H]8O)[C@@](C)(CO)C7CC[C@@]6(C)[C@]4(C)CC5)[C@H](O)[C@@H](O)[C@@H]3O)O[C@@H]2CO)[C@H](O)[C@H](O)[C@H]1O (some centres undefined)
inactive: S. cerevisiae deletion strains, locus YBR021W, strain FUR4, stronger effect = lower value 0.991 | S. cerevisiae deletion strains, locus YBR229C, strain ROT2, stronger effect = lower value 0.987 | S. cerevisiae deletion strains, locus YCL029C, strain bik1, stronger effect = lower value 0.985 | S. cerevisiae deletion strains, locus YDL035C, strain GPR1, stronger effect = lower value 1 | S. cerevisiae deletion strains, locus YDL074C, strain BRE1, stronger effect = lower value 0.99 | S. cerevisiae deletion strains, locus YDL101C, strain DUN1, stronger effect = lower value 0.992 | S. cerevisiae deletion strains, locus YDL134C, strain PPH21, stronger effect = lower value 1.02 | S. cerevisiae deletion strains, locus YDL185W, strain tfp1, stronger effect = lower value 0.97 | S. cerevisiae deletion strains, locus YDL192W, strain arf1, stronger effect = lower value 0.985 | S. cerevisiae deletion strains, locus YDR101C, strain arx1, stronger effect = lower value 0.995 | S. cerevisiae deletion strains, locus YDR150W, strain NUM1, stronger effect = lower value 0.998 | S. cerevisiae deletion strains, locus YDR162C, strain NBP2, stronger effect = lower value 1.02 | S. cerevisiae deletion strains, locus YDR318W, strain mcm21, stronger effect = lower value 0.993 | S. cerevisiae deletion strains, locus YDR388W, stronger effect = lower value 0.986 | S. cerevisiae deletion strains, locus YDR502C, strain sam2, stronger effect = lower value 0.99 | S. cerevisiae deletion strains, locus YEL061C, strain CIN8, stronger effect = lower value 0.993 | S. cerevisiae deletion strains, locus YER110C, stronger effect = lower value 0.986 | S. cerevisiae deletion strains, locus YER155C, strain BEM2, stronger effect = lower value 0.989 | S. cerevisiae deletion strains, locus YER167W, strain BCK2, stronger effect = lower value 1 | S. cerevisiae deletion strains, locus YGL078C, strain dbp3, stronger effect = lower value 0.985 | S. cerevisiae deletion strains, locus YGL086W, strain mad1, stronger effect = lower value 1.01 | S. cerevisiae deletion strains, locus YGL248W, strain PDE1, stronger effect = lower value 0.991 | S. cerevisiae deletion strains, locus YGR135W, strain pre9, stronger effect = lower value 0.993 | S. cerevisiae deletion strains, locus YGR229C, strain SMI1, stronger effect = lower value 1.01 | S. cerevisiae deletion strains, locus YGR252W, strain gcn5, stronger effect = lower value 0.987 | S. cerevisiae deletion strains, locus YHR030C, strain SLT2, stronger effect = lower value 0.997 and 1.02 | S. cerevisiae deletion strains, locus YHR079C, strain IRE1 (second series), stronger effect = lower value 0.993 | S. cerevisiae deletion strains, locus YHR079C, strain IRE1, stronger effect = lower value 1.01 | S. cerevisiae deletion strains, locus YHR094C, strain hxt1, stronger effect = lower value 0.996 | S. cerevisiae deletion strains, locus YHR129C, strain ARP1, stronger effect = lower value 0.99 | S. cerevisiae deletion strains, locus YHR200W, strain rpn10, stronger effect = lower value 0.997 | S. cerevisiae deletion strains, locus YIL066C, strain RNR3, stronger effect = lower value 1 | S. cerevisiae deletion strains, locus YIL073C, strain SPO22, stronger effect = lower value 0.993 | S. cerevisiae deletion strains, locus YIL125W, strain kgd1, stronger effect = lower value 0.983 | S. cerevisiae deletion strains, locus YIR030C, strain dcg1, stronger effect = lower value 1 | S. cerevisiae deletion strains, locus YJL095W, strain BCK1, stronger effect = lower value 1.01 and 0.985 | S. cerevisiae deletion strains, locus YJL134W, strain LCB3, stronger effect = lower value 0.991 | S. cerevisiae deletion strains, locus YJL168C, strain set2, stronger effect = lower value 0.991 | S. cerevisiae deletion strains, locus YJL187C, strain SWE1 (second series), stronger effect = lower value 0.997 | S. cerevisiae deletion strains, locus YJR043C, strain POL32, stronger effect = lower value 1.02 | S. cerevisiae deletion strains, locus YJR066W, strain TOR1, stronger effect = lower value 0.967 | S. cerevisiae deletion strains, locus YJR075W, strain HOC1, stronger effect = lower value 1.02 | S. cerevisiae deletion strains, locus YKL009W, strain mrt4, stronger effect = lower value 0.968 | S. cerevisiae deletion strains, locus YKL068W, stronger effect = lower value 0.98 | S. cerevisiae deletion strains, locus YKL085W, strain MDH1 (second series), stronger effect = lower value 1 | S. cerevisiae deletion strains, locus YKL085W, strain MDH1, stronger effect = lower value 1 | S. cerevisiae deletion strains, locus YKL190W, strain CNB1, stronger effect = lower value 0.995 | S. cerevisiae deletion strains, locus YKR001C, strain vps1, stronger effect = lower value 0.984 | S. cerevisiae deletion strains, locus YLR039C, strain RIC1, stronger effect = lower value 1.04 | S. cerevisiae deletion strains, locus YLR058C, strain SHM2, stronger effect = lower value 0.988 | S. cerevisiae deletion strains, locus YLR102C, strain apc9, stronger effect = lower value 0.993 | S. cerevisiae deletion strains, locus YLR113W, strain HOG1, stronger effect = lower value 0.992 | S. cerevisiae deletion strains, locus YLR262C, strain YPT6, stronger effect = lower value 1.03 | S. cerevisiae deletion strains, locus YLR268W, strain sec22, stronger effect = lower value 0.992 | S. cerevisiae deletion strains, locus YLR330W, strain CHS5, stronger effect = lower value 0.989 | S. cerevisiae deletion strains, locus YLR342W, strain FKS1 (second series), stronger effect = lower value 1.01 | S. cerevisiae deletion strains, locus YLR371W, strain rom2, stronger effect = lower value 0.986 | S. cerevisiae deletion strains, locus YLR418C, strain cdc73, stronger effect = lower value 0.992 | S. cerevisiae deletion strains, locus YML016C, strain PPZ1, stronger effect = lower value 0.987 | S. cerevisiae deletion strains, locus YML032C, strain rad52, stronger effect = lower value 0.986 | S. cerevisiae deletion strains, locus YML124C, strain tub3, stronger effect = lower value 0.991 | S. cerevisiae deletion strains, locus YMR078C, strain ctf18, stronger effect = lower value 0.985 | S. cerevisiae deletion strains, locus YMR223W, strain ubp8, stronger effect = lower value 0.98 | S. cerevisiae deletion strains, locus YMR263W, strain SAP30, stronger effect = lower value 1.01 | S. cerevisiae deletion strains, locus YMR307W, strain GAS1, stronger effect = lower value 1.06 | S. cerevisiae deletion strains, locus YNL067W, strain RPL9B, stronger effect = lower value 1.01 | S. cerevisiae deletion strains, locus YNL128W, strain TEP1, stronger effect = lower value 0.994 | S. cerevisiae deletion strains, locus YNL153C, strain GIM3, stronger effect = lower value 1.02 | S. cerevisiae deletion strains, locus YNL183C, strain NPR1, stronger effect = lower value 0.983 | S. cerevisiae deletion strains, locus YNL233W, strain BNI4, stronger effect = lower value 1 | S. cerevisiae deletion strains, locus YNL250W, strain rad50, stronger effect = lower value 0.971 | S. cerevisiae deletion strains, locus YNL271C, strain bni1, stronger effect = lower value 0.987 | S. cerevisiae deletion strains, locus YNL298W, strain CLA4, stronger effect = lower value 0.993 | S. cerevisiae deletion strains, locus YNL307C, strain MCK1, stronger effect = lower value 0.989 | S. cerevisiae deletion strains, locus YNR052C, strain pop2, stronger effect = lower value 0.978 | S. cerevisiae deletion strains, locus YOL006C, strain TOP1, stronger effect = lower value 0.946 | S. cerevisiae deletion strains, locus YOL012C, strain htz1 0.966 | S. cerevisiae deletion strains, locus YOL147C, strain pex11, stronger effect = lower value 0.997 | S. cerevisiae deletion strains, locus YOR061W, strain CKA2, stronger effect = lower value 0.984 | S. cerevisiae deletion strains, locus YOR069W, strain VPS5, stronger effect = lower value 0.991 | S. cerevisiae deletion strains, locus YOR136W, strain idh2, stronger effect = lower value 0.979 | S. cerevisiae deletion strains, locus YOR144C, strain elg1, stronger effect = lower value 0.997 | S. cerevisiae deletion strains, locus YOR184W, strain ser1, stronger effect = lower value 1.01 | S. cerevisiae deletion strains, locus YOR231W, strain MKK1, stronger effect = lower value 0.983 | S. cerevisiae deletion strains, locus YOR316C, strain cot1, stronger effect = lower value 0.983 | S. cerevisiae deletion strains, locus YPL055C, strain LGE1, stronger effect = lower value 1.02 | S. cerevisiae deletion strains, locus YPL241C, strain CIN2, stronger effect = lower value 0.997 | S. cerevisiae deletion strains, locus YPL256C, strain CLN2, stronger effect = lower value 1.04 | S. cerevisiae deletion strains, locus YPR119W, strain clb2, stronger effect = lower value 0.991 | S. cerevisiae deletion strains, locus YPR141C, strain kar3, stronger effect = lower value 0.982 | S. cerevisiae deletion strains, locus YPR163C, strain tif3, stronger effect = lower value 0.994 | S. cerevisiae deletion strains, locus YPR167C, strain met16, stronger effect = lower value 0.985 | S. cerevisiae deletion strains, strain wtn01, stronger effect = lower value 1 | S. cerevisiae strains, strain wild type, stronger effect = lower value 0.994
